In PubChem BioAssay AID1259341 (Broad Institute, 2017):
The source made the active and inactive calls.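 How the source made its calls: active means activity change under -35% in any replicate well, with more than 20 beads read in that well; inactive means the rest.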

target: Caspase recruitment domain-containing protein 9 (Homo sapiens) + E3 ubiquitin-protein ligase TRIM62 (Homo sapiens) (UniProt Q9H257+Q9BVG3); experiment: disruptors of CARD9-TRIM62 binding, primary screen, cell lysate, HEK293FT lysates, Luminex bead ELISA (AID 1259341); conditions: PE fluorescence, stronger effect = lower value, concentration not given here;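 further: PE anti-Flag signal of Flag-CARD9 captured by myc-TRIM62 beads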
Sequence (Q9BVG3 whole entry, looked up, the tested form may be a part): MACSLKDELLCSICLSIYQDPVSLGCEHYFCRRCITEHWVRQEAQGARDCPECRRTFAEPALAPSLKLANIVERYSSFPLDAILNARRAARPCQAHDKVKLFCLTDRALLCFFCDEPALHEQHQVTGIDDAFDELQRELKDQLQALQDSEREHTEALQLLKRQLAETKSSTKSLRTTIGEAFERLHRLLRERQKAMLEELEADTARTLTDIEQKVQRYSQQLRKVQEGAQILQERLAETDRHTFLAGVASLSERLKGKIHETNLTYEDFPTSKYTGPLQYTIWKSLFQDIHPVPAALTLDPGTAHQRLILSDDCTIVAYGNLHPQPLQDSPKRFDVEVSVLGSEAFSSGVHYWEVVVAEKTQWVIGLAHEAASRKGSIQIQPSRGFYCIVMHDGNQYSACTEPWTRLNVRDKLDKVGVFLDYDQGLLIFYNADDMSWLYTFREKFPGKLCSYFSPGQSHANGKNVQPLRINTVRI
Sequence (Q9H257 whole entry, looked up, the tested form may be a part): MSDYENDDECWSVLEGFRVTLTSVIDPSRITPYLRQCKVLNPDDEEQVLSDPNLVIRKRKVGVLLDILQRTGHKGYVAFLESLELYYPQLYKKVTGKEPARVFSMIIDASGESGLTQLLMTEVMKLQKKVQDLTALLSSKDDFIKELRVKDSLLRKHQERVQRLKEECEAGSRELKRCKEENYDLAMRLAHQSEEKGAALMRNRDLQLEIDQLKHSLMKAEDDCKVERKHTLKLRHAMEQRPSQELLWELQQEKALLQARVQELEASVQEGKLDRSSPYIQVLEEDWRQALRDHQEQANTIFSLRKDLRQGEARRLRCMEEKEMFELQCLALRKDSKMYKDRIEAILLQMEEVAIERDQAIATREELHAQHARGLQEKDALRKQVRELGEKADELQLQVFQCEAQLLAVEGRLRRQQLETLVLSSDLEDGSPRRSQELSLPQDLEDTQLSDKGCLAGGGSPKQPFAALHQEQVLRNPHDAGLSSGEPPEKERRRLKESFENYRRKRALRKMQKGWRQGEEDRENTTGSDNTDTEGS

Activity change, negative = inhibition, inactive:
Cc1cncc(-c2ccc(S(N)(=O)=O)cc2F)c1 -3.94%, COC[C@]1(O)CCN(C(=O)CCN(C)S(C)(=O)=O)CC1(C)C -0.387%, O=C1CS/C(=N\N=C\c2ccco2)N1c1ccccc1 -3.42%, Cc1ccc2c(c1)C(N1CCCC1=O)CC(c1ccco1)N2 (stereo unspecified) 5.12%, Clc1ccc2nc(CN3CCCCCC3)cn2c1 5.28%, N#Cc1c(-c2ccco2)cc(-c2cccnc2)nc1N 0.372%, Cc1ccc(-c2nn(-c3ccccc3)cc2CN(Cc2ccccc2)C(=O)CCC(=O)O)o1 7.87%, O=C(Nc1ccc2c(c1)nc1n2CCN(C2CCCCC2)C1)c1ccco1 -2.69%, O=C(Nc1cccc2ccccc12)NC1CC1 -2.1%, CS(=O)(=O)c1ccc2ccn(O)c2c1 -9.61%, C[C@H](CO)N1C[C@H](C)[C@@H](CN(C)CC2CCCCC2)OCCCC[C@H](C)Oc2ccc(NS(=O)(=O)c3ccc(F)cc3)cc2C1=O -12.1%, Nc1ccc(-c2cccc(CN3CCCC3)c2)cc1 -3.56%, O=C(O)C1Oc2cc3ccccc3cc2O1 -13.6%, c1coc(-c2cn3ccc4ccccc4c3n2)c1 -1.55%, N#Cc1c(N)oc(-c2ccco2)c1-c1ccco1 -6.71%, O=C(O)c1cc(-c2ccco2)nc2ccccc12 15.8%, Cc1noc(CN(C)C(=O)c2cc(-c3ccco3)nc3c(C)c(Cl)ccc23)n1 -1.57%, Cc1sc2ncnc(SCc3ccco3)c2c1C -1.85%, CC1Cc2ccccc2N1CC(=O)NC(=O)NC(C)(C)C (stereo unspecified) 2.18%, NC(=O)c1ccc(CN2C(=O)C3(CCNCC3)Nc3ccccc32)cc1 -4.33%, Cc1cccc(Nc2nc(C(=O)Nc3cc(F)ccc3F)nc3ccccc23)c1 1.63%, Cc1noc(C)c1S(=O)(=O)Nc1ccc2c(c1)C(=O)N([C@H](C)CO)C[C@H](C)[C@@H](CN(C)CC1CCCCC1)OCCCC[C@H](C)O2 7.9%, CCC1c2ccc(C)n2CCN1C(=O)Nc1ccccc1C(=O)OC (stereo unspecified) 22.8%, CC(=O)Nc1ccc2nc3c(=O)n(C)c(=O)n(C)c3nc2c1 3.76%, CCN1CCN(C(=O)c2cc(-c3ccco3)nc3ccccc23)CC1 4.84%, O=C(Cn1c(=O)cc(C(=O)N2CCc3ccccc3C2)c2ccccc21)NCc1ccc2c(c1)OCO2 -5.84%, O=C(NCc1ccco1)C1CCCN(S(=O)(=O)c2cccc3nonc23)C1 (stereo unspecified) 0.63%, C[C@H](CO)N1C[C@H](C)[C@@H](CN(C)CC2CCCCC2)OCCCC[C@H](C)Oc2ccc(NS(C)(=O)=O)cc2C1=O -25.8%, CC(C)C(CC(=O)NCc1ccco1)c1ccco1 (stereo unspecified) -8.54%, O=C(NCc1cccnc1)c1ccccc1-c1nc(-c2ccccc2)no1 -1.01%, Nc1cc2c(cc1O)CCCC2 -4.6%, O=S(=O)(c1ccc2nc(-c3ccco3)c(-c3ccco3)nc2c1)N1CCOCC1 -5.03%, COc1ccc(-c2nnc(-c3nc(Nc4ccc(NC(C)=O)cc4)c4ccccc4n3)o2)cc1 9.87%, CCCc1cc(C(=O)N2CC[C@H]3CNC[C@H]32)n(C)n1 -0.754%, COCC(=O)n1nc(-c2ccco2)nc1NCc1cccs1 -2.31%

Activity change, negative = inhibition, active:
Cc1ccc(C(=O)Nc2cnc(N3CCC(C(N)=O)(N4CCCCC4)CC3)c(C(=O)O)c2)cc1 -51.3%
